CYP2C19 activ: human CYP2C19 activators, primary screen, biochemical, luminescence; 96,000 tested, under 10 active; Cytochrome P450 2C19 (Homo sapiens), P33261; AID 1025, 2008; recombinant CYP2C19, luciferin-H EGE luminescence; hits give high values; 0 = fully inhibited enzyme, 1 = untreated enzyme; activation factor at 5 µM;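 active = activation factor of at least 2 at 5 µM in the primary screen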
cytoskel mod: modifiers of F-actin cytoskeleton organization, primary screen, imaging, HUVEC, phalloidin staining, high-content imaging. HUVEC TNFa F-actin phalloidin imaging. inhibition, % at 2 µM. 0.18% of 91,000 active;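 active = inhibition above the batch mean plus 3 SD and confirmed as a hit by visual image inspection, cut at about 30% in these data, passing the limit was not always enough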
CYP2C9 inhib: blockers of cytochrome P450 2C9 activity – biochemical, luminescence, ADME assay, primary screen | 20% of 96,000 active | AID 777, 2007 | inhibition, % at 5 µM | CYP2C9 Supersomes, luciferin-H conversion;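 active = blocking of liver enzyme CYP2C9 beyond about 50% at 5 µM, limit read from the data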
Target sequence (P11712 whole entry, looked up): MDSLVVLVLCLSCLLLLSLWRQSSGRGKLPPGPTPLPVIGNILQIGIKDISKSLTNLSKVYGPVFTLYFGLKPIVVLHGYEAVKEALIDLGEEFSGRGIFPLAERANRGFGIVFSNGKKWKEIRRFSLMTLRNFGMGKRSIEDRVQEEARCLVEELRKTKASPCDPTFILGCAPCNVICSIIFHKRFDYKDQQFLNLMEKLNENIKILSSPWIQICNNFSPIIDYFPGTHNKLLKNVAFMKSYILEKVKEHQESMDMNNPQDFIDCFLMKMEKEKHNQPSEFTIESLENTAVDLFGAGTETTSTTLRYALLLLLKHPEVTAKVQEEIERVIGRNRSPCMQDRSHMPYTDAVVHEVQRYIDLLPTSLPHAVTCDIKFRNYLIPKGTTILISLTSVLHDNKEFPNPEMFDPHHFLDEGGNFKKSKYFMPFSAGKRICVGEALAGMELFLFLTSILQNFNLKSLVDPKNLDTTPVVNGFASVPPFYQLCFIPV
CYP2C19 inhib: blockers of cytochrome P450 2C19 activity – biochemical, luminescence, ADME assay, primary screen. P33261. CYP2C19 Supersomes, luciferin-H EGE luminescence, 30 min. inhibition, % at 5 µM. 21% of 96,000 active. AID 778, 2007;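 active = CYP2C19 inhibition above a set limit at 5 µM in the primary screen, cut at about 50% in these data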
CYP2C9 activ: human CYP2C9 activators, primary screen, biochemical, luminescence; 1.4% of 96,000 active; recombinant CYP2C9, luciferin-H conversion; hits give high values; factor 1 = untreated enzyme, 0 = blocked; Cytochrome P450 2C9 (Homo sapiens), P11712; activation factor at 5 µM;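 active = activation factor of 2 or more for CYP2C9 at a 5 µM dose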
E-sel TNF inh: E-selectin induction blockers in HUVEC – imaging, immunofluorescence, high content, primary screen. HUVEC TNFa-induced E-selectin immunofluorescence. inhibition, % at 2 µM. 0.71% of 120,000 active. AID 1246, 2008;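 active = inhibition above the batch mean plus 3 SD, and confirmed as a hit on visual image review, cut at about 43% in these data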
Hits are given with their value; - = inactive; . = no result shown. Most compounds without a hit are left out; they make up all but 22% or so of the library.

SMILES	CYP2C19 activ	cytoskel mod	CYP2C9 inhib	CYP2C19 inhib	CYP2C9 activ	E-sel TNF inh
Nc1nc2n(n1)C(c1c(F)cccc1Cl)CC(c1ccc(F)cc1)N2 (stereo not given)	.	-	.	.	.	.
O=c1c2ccccc2n2c(-c3cccc(F)c3)nnc2n1Cc1ccccc1	.	.	.	.	.	74
O=C(CNS(=O)(=O)c1ccc(Br)s1)Nc1ccc2c(c1)OCCO2	-	-	75	-	-	.
O=C(NCc1ccc2c(c1)OCO2)c1ccc(COc2cccc(Cl)c2)o1	-	.	88	64	-	.
O=C(Nc1ccncc1)C1CCCN(S(=O)(=O)c2cccc3cccnc23)C1 (stereo not given)	-	-	94	99	-	.
CC(C)(NC(=O)N1CCOCC1)c1cccc(C(C)(C)NC(=O)N2CCOCC2)c1	.	-	.	.	.	-
CC1CCN(C(=O)Cc2nn(C)c(=O)c3ccccc23)CC1	-	-	-	-	-	-
COc1ccc(N2CCCn3c2nc2c3c(=O)n(CCc3ccccc3)c(=O)n2C)cc1	-	.	-	-	-	.
Cc1c(C(=O)Nc2ccccc2N2CCOCC2)sc2nc3n(c(=O)c12)CCC3	-	.	-	-	-	.
COc1ccc(Cl)cc1Nc1nc(NCCO)nc(N2CCCC2)n1	-	-	59	57	-	-
CCN(CC)C(=O)CN(C)S(=O)(=O)c1cccc2nsnc12	-	-	-	-	-	.
Cc1nc2scc(-c3ccccc3)c2c(=O)n1N	-	-	-	-	-	.
Cn1ncc2c(=O)n(CC(=O)NC34CC5CC(CC(C5)C3)C4)cnc21	-	-	-	-	-	-
CN1CCN(S(=O)(=O)c2ccc3c(c2)OCCO3)CC1	-	-	-	-	-	-
CCn1c(C(O)c2ccccc2)nc2ccccc21 (stereo not given)	-	-	-	91	-	-
CCN(CC)S(=O)(=O)c1cccc(-c2nnc(SCCOc3ccccc3)o2)c1	-	-	-	94	-	.
COc1ccc(NC(=O)CSc2nnc(-c3ccccn3)n2Cc2ccco2)cc1OC	-	-	-	-	-	-
O=C(COc1ccc(Cl)cc1)Nc1ccc2oc(-c3ccncc3)nc2c1	-	-	62	52	-	-
COc1ccc(-c2cc(CNC(=O)CCl)on2)cc1	-	-	-	-	-	-
CC1(C)CC(=O)C(C2NCCc3ccccc32)=C(O)C1 (stereo not given)	-	-	-	-	-	-
CC1CCC(C(C)C)C(OC(=O)COC(=O)c2cccn2C)C1 (stereo not given)	-	-	80	91	-	.
CCOC(=O)N1CCC(NC(=O)c2ccc3c(=O)n4c(nc3c2)CCCC4)CC1	-	-	-	-	-	64
COc1ccccc1CNC(=O)CCS(=O)(=O)c1cccc2nonc12	-	-	59.0	91.0	-	-
CCOC(=O)CSCc1nc(-c2ccc(Cl)cc2)oc1C	.	.	.	.	.	-
Cc1noc(C)c1CSc1nc2ccccc2[nH]1	-	-	-	-	-	-
SMILES	CYP2C19 activ	cytoskel mod	CYP2C9 inhib	CYP2C19 inhib	CYP2C9 activ	E-sel TNF inh
Cc1ccc2c(CN3CCN(Cc4ccc5c(c4)OCO5)CC3)cc(=O)oc2c1C	-	-	-	-	-	-
Cc1ccccc1Cn1c(=O)sc2ccccc2c1=O	.	.	.	.	.	-
CCOC(=O)c1oc2ccccc2c1NC(=O)c1ccc(Cl)s1	-	-	-	-	-	-
CSc1ccccc1NC(=O)CN(C)S(=O)(=O)c1ccc(F)cc1	-	-	-	-	3.6	-
O=C(COC(=O)c1cccc2ccccc12)Nc1ncc(C(F)(F)F)cc1Cl	-	.	-	-	-	-
O=C(CN1CCc2ccccc2C1)Nc1ccc(Br)cc1	-	-	-	90	-	-
CCOC(=O)c1nc(Nc2ccc(C)cc2)c2ccccc2n1	-	-	66	71	-	.
COc1ccc(-c2c3c(nc4sc5c(=O)[nH]c(C)nc5c24)CCC3)cc1	-	-	56.6	-	-	-
Cc1cc(OC(=O)c2ccco2)c2c(C)cc(=O)oc2c1	-	-	-	-	-	-
COc1ccc(-c2cc(-c3ccccc3)c(C#N)c(S(C)=O)n2)cc1 (stereo not given)	-	-	68	-	-	.
COc1ccc(S(=O)(=O)Nc2ccc(C)cc2)cc1OC	-	-	62	97	-	.
COC(=O)c1cc2oc3ccccc3c2n1Cc1ccccn1	-	-	51	73	-	.
CCN=C(Nc1ccc(Cl)cc1)c1cccnc1	-	.	-	-	-	-
CCOc1ccc(OCC)c(S(=O)(=O)NCCCN2CCOCC2)c1	.	-	.	.	.	-
C=C(Cl)COc1cc(C)cc2oc(=O)cc(CC)c12	-	-	51.9	-	-	-
CCCCn1nc2cc(C(=O)NCC34CC5CC(CC(C5)C3)C4)ccc2c1OCC	-	-	71	-	-	.
CC1(C)CC(=O)C2=C(C1)OC(N)=C(C#N)C21CCN(Cc2ccccc2)CC1	-	.	74	73	-	-
COc1ccc(-n2c(-c3ccccc3)nnc2-c2ccc(Cl)cc2)cc1	-	-	-	-	-	-
CC1CN(Cc2nc3c(c(=O)[nH]c(=O)n3C)n2CCCc2ccccc2)CC(C)O1 (stereo not given)	.	-	.	.	.	-
Cc1ccc(-n2ncc3c2ncn2c(-c4ccncc4)nnc32)cc1	-	.	-	-	-	.
O=C(O)c1ccc(N2C(=O)c3cccc(Oc4ccc(Cl)cc4)c3C2=O)cc1	.	.	.	.	.	-
COc1ccc(NC(=O)C2CSC3c4ccccc4C(=O)N23)cc1 (stereo not given)	-	-	60.2	69.8	-	-
Cc1noc(C)c1CSc1nnc(-c2ccccc2)n1Cc1ccco1	-	-	54	50	-	-
CCCC1S/C(=N/N=C/c2ccc(OC)cc2)N(Cc2ccccc2)C1=O (stereo not given)	-	-	-	-	-	-
COc1cc(-c2nc(N)n[nH]2)cc(OC)c1OC	-	-	-	-	-	.
SMILES	CYP2C19 activ	cytoskel mod	CYP2C9 inhib	CYP2C19 inhib	CYP2C9 activ	E-sel TNF inh
C=CCSc1ncc(C#N)c(N)n1	.	-	.	.	.	-
COc1ccc(C2C(C(=O)c3ccco3)=C(O)C(=O)N2c2nnc(C)s2)cc1 (stereo not given)	.	.	.	.	.	-
CC1CCN(S(=O)(=O)c2cccc(C(=O)NCc3cccs3)c2)CC1	-	-	-	-	-	-
O=C(Cc1cccs1)Nc1nc2c(ccc3ccccc32)s1	-	-	64	-	-	-
N#Cc1nn(-c2ccccc2)nc1N1CCCCC1	-	.	50.7	-	-	-
COc1ccc(-n2c(COc3ccc4c(c3)OCO4)nnc2SCC(=O)O)cc1	.	.	.	.	.	-
Cc1ccc(-c2csc3ncn(/N=C/N(C)C)c(=O)c23)o1	-	-	-	74	-	-

Source: PubChem BioAssay (several laboratories)
